From PubChem BioAssay AID2650 (Broad Institute, 2010)
Screen size: about 320,000 compounds; about 320 (0.1%) were called active. Many of the other results were omitted from the sample, so actives are more common in it than they were. Values without a mark were called inactive.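 Rule for the calls: active = more than half of replicates show inhibition above 20%; inconclusive = some but at most half of replicates above 20% inhibition; inactive = no replicate shows inhibition above 20%.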

Target: Glycogen synthase kinase-3 alpha (Homo sapiens) (UniProt P49840)
Test: blockers of GSK3A enzyme activity – biochemical, luminescence, cell-free homogeneous, HTS, primary screen (AID 2650);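 note: GST-tagged GSK-3 alpha with peptide substrate and 25 µM ATP; 0% = DMSO neutral wells and 100% = GW8510 positive control wells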
Conditions: GSK-3 alpha kinase, ADP-Glo luminescence, 60 min; at 10 µM; hits give high values

Glycogen synthase kinase-3 alpha (Homo sapiens), sequence (P49840 whole entry, looked up): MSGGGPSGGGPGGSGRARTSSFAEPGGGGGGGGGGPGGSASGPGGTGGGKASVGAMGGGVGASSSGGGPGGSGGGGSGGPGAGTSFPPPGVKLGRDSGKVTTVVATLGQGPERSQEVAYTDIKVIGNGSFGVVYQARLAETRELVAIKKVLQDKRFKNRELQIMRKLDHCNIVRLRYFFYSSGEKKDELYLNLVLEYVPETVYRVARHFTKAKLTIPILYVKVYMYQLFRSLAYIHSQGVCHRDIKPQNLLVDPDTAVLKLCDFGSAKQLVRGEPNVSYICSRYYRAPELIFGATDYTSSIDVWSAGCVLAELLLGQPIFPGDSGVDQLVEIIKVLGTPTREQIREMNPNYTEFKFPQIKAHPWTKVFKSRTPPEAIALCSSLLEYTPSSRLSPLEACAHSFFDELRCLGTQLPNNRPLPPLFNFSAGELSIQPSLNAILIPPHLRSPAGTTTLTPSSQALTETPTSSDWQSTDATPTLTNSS

SMILES	inhibition
N#Cc1ccccc1CN1C(=O)S/C(=C/c2cccn2-c2cccc(C(=O)O)c2)C1=O	3.06%
Cc1cc(C)nc(NS(=O)(=O)c2ccc(N3C(=O)C4CCCCC4C3=O)cc2)n1 (centres undefined)	1.53%
Cc1ccc(C)c(NC(=O)COC(=O)c2nn(C)c(=O)c3ccccc23)c1	-0.308%
O=C(Nc1ccccc1-c1nnn(CC(=O)N2CCCc3ccccc32)n1)c1cccc(Cl)c1	-2.04%
CC1CCCCC12NC(=O)N(CC(=O)OCC(=O)NCc1ccc(F)cc1)C2=O (centres undefined)	-2.66%
C=CCNc1nc(N)c([N+](=O)[O-])c(NC2CCCCC2)n1	0.434%
COc1ccccc1-c1nnc2n1N=C(c1ccc(OC(F)F)c(OCC3CC3)c1)CS2	-2.55%
Cc1cc2cc3c(cc2nc1SCC(=O)Nc1c(C)cccc1C)CCC3	-3.92%
Cn1c(SCC(=O)Nc2nccs2)nnc1-c1cccnc1	2.04%
CC(=O)c1cnc(SCC(=O)O)nc1C	-1.4%
COC(=O)[C@]1(Cc2ccccc2)N[C@H](CN(C)S(=O)(=O)c2ccc(F)cc2)[C@@H]2C(=O)N(Cc3ccccc3)C(=O)[C@@H]21	-4.02%
COc1ccc(NC(=O)CN2C(=O)COc3ccc(S(=O)(=O)N4CCOCC4)cc32)c(OC)c1	-0.917%
Cn1c(=O)c2[nH]c(NCC3CCCO3)nc2n(-c2ccccc2)c1=O (centres undefined)	53.4% (active)
O=C(CN1CCC(O)(c2cccc(C(F)(F)F)c2)CC1)NCCc1ccccc1	-1.83%
CC1CC(=NNC(=O)C2COc3ccccc3O2)CC(C)(C)C1 (centres undefined)	0.373%
c1ccc2c(NCC3CCCO3)nc(-c3ccncc3)nc2c1 (centres undefined)	4.61%
Cc1cc(C)nc(SC2CCCCC2NS(=O)(=O)c2ccc(Cl)cc2)n1 (centres undefined)	-2.34%
COc1ccc(CCNS(=O)(=O)c2cn(C)nc2C)cc1	2.55%
Cc1noc(COc2ccccc2OCc2onc(C)c2Cl)c1Cl	-1.26%
CSc1nccc(NC(=O)c2ccc(C(C)(C)C)cc2)n1	0.764%
Cc1cccc2sc(N(CCCN(C)C)C(=O)CCS(=O)(=O)c3ccccc3)nc12	1.84%
Nn1c(SCC(=O)Nc2ccc3c(c2)CCC3)nnc1C1CC1	-1.28%
CC(C)c1nnc(NC(=O)COC(=O)/C=C/c2ccc([N+](=O)[O-])cc2)s1	0.211%

SMILES	inhibition
Cc1c(C(=O)Nc2cccc(S(=O)(=O)N3CCOCC3)c2)oc2ccccc12	-2.02%
Cc1noc(/C=C/c2ccco2)c1S(=O)(=O)N1CCC(C(=O)N2CCc3ccccc32)CC1	-1.67%
COCCNc1nc(N)c([N+](=O)[O-])c(NCCO)n1	53.1% (active)
CC1CC1C(=O)OCC(=O)Nc1cccc(F)c1 (centres undefined)	-2.53%
CCNc1nc(N)nc(Oc2ccc(OCC)nn2)n1	3.16%
COc1cc(/C=N\Nc2ccc([N+](=O)[O-])cn2)ccc1OCC(=O)O	71.1% (active)
CCOc1ccc(S(=O)(=O)NCCC(=O)NCC(C)(C)N2CCOCC2)cc1	-4.12%
C=C(C)CNC(=S)Nc1ccc(S(=O)(=O)Nc2cnc3ccccc3n2)cc1	-0.344%
Nc1nc(SCC(=O)Nc2cc(C(F)(F)F)ccc2Cl)[nH]c(=O)c1NC(=O)c1ccco1	0.858%
CC1(C)Cc2nc3sc4c(SCC(=O)NC(c5ccccc5)c5ccccc5)ncnc4c3cc2CO1	19.1%
O=C(COC(=O)Cc1ccc(Br)cc1)Nc1ccc(N2CCOCC2)cc1	-2.2%
Cc1ccc(-n2c(C)cc(/C=N/Nc3ccc([N+](=O)[O-])cn3)c2C)c(C)c1	0.104%
COc1ccc(S(=O)(=O)N(C)C[C@H]2Oc3c(NC(=O)Nc4ccc5c(c4)OCO5)cccc3C(=O)N([C@H](C)CO)C[C@@H]2C)cc1	-2.73%
CCN(CC)CCOC(=O)c1ccc(NC(=O)CNC(=O)c2ccccc2)cc1	-1.2%
Cc1ccccc1-c1cc(C(=O)NCc2cccs2)n(CC2CC(c3cccnc3)=NO2)n1 (centres undefined)	8.15%
CC(C)(C)c1cc(CN2CCN(CCC#N)CC2)cc(C(C)(C)C)c1O	-0.131%
CCOc1ccc(CN2CCN(Cc3ccc(C)o3)CC2CCO)cc1 (centres undefined)	-3.68%
O=C(Nc1cccc(Cl)c1N1CCOCC1)c1ccc2c(c1)OCCO2	3.78%
O=C(O)CCCN1C(=O)C2C3c4ccccc4C(c4ccccc43)[C@@H]2C1=O (some centres undefined)	-1.27%
Cc1ccccc1N(C(=O)Cc1cccs1)C(C(=O)NC1CCCCC1)c1cn(C)nc1C (centres undefined)	-1.17%
O=C(CN(C(=O)c1csnn1)c1cccc(F)c1)NCc1ccc(F)cc1	0.738%
Cc1ccc2c(c1)N(CC(=O)NCCc1ccc(Cl)cc1)C(=O)c1cccnc1O2	-2.75%
CC1CCc2c(nc3ncnn3c2Nc2ccc(OC(F)(F)F)cc2)C1 (centres undefined)	3.32%

SMILES	inhibition
CC(=NNC(=O)c1ccc2nc[nH]c2c1)c1ccc(Br)cc1	0.652%
CC(C)NC(=O)NNc1c(Cl)cncc1Cl	2.22%
CCOC(=O)CN(C(=O)COc1nc(-c2ccccc2)cc(C)c1C#N)c1ccc(F)cc1	0.174%
CCCn1c(N)c(N(CCOC)C(=O)C2CCCC2)c(=O)[nH]c1=O	-0.139%
CCCc1nc2oc3c(=O)[nH]cnc3c2c2c1COC(C)(C)C2	3.6%
C=CCNC(=O)C1CC=CCC1C(=O)O (centres undefined)	3.88%
O=C(c1ccc(CS(=O)(=O)c2ccccc2)o1)N1CCN(c2ccccc2)CC1	-1.56%
CN(C)Cc1c(O)ccc2c(=O)c(-c3ccccc3Cl)coc12	0.391%
COC(=O)c1cc(CNC(=O)CC(C)c2ccccc2)ccc1OC (centres undefined)	-0.449%
Cc1c(Cl)cccc1NC(=O)NCc1ccc(C)n1C	-2.74%
COc1ccc(Cc2n[nH]c(=S)n2NC(=O)Nc2ccc(C)cc2)cc1	-4.11%
COCCNc1nc(N)c([N+](=O)[O-])c(N2CCCCCC2)n1	1.39%
O=C(OCC1O[C@@H](OC(=O)c2cc(O)c(O)c(O)c2)[C@@H](OC(=O)c2cc(O)c(O)c(O)c2)[C@@H](OC(=O)c2cc(O)c(O)c(O)c2)[C@@H]1OC(=O)c1cc(O)c(O)c(O)c1)c1cc(O)c(O)c(O)c1 (some centres undefined)	57.5% (active)
CCN1CCN(c2c(Cl)cccc2NC(=O)c2ccc(Br)o2)CC1	84.2% (active)
C/C(=N\NC(=O)Cc1ccccc1[N+](=O)[O-])c1cccnc1	-3.03%
CC(C)(C)NS(=O)(=O)NC(=O)C1=C(N2CCCC2)COC1=O	-2.51%
CCOC(=O)CCCCCC(=O)Nc1ccc2c(c1)CC(=O)N([C@@H](C)CO)C[C@H](C)[C@@H](CN(C)Cc1ccccc1)O2	-2.38%
O=c1c2c3c(sc2n(CCN2CCCC2)c(=O)n1Cc1ccccc1)CCCCC3	0.297%
O=C(Nc1cccc(Cl)c1N1CCOCC1)c1cccnc1	1.42%
COc1ccc(N=Nc2c(-c3ccc(OC)cc3)[nH]oc2=O)cc1	-3.99%
COc1cc2c(cc1OC)CC1(CCCCC1)N=C2	0.717%
O=C1/C(=C/c2ccc3c(c2)OCO3)Oc2cc(OCC(=O)N3CC(O)C[C@H]3C(=O)O)ccc21 (some centres undefined)	58.3% (active)
CSCc1cc(N(C)C)nc(SCc2ccc(Cl)cc2Cl)n1	-5.57%

SMILES	inhibition
CC1=C(C(=O)NC2CC(C)(C)Cc3c2cnn3-c2ccc(C)cc2)OCCO1 (centres undefined)	-2.77%
CCOCC(=O)Nc1ncc(S(=O)(=O)c2ccc([N+](=O)[O-])cc2)s1	-1.6%
Cc1c(OC(C)C(=O)NCC2CCC(C(=O)O)CC2)ccc2c1oc(=O)c1ccccc12 (centres undefined)	2.24%
Cc1ccc(C(=O)N/N=C\c2cc(Br)c(Br)o2)cn1	2.23%
CC(C)(C)c1ccc(/C=C/C(=O)NCCCn2ccnc2)cc1	1.07%
O=C(Nc1ccc(S(=O)(=O)N2CCCCC2)cc1)C1CC(=O)N(c2ccc(F)cc2)C1 (centres undefined)	0.943%
OCCC1CN(Cc2cccc(OC3CCCC3)c2)CCN1Cc1ccsc1 (centres undefined)	-2.02%
OCCC1CN(Cc2ccccc2-c2ccco2)CCN1Cc1ccsc1 (centres undefined)	-0.178%
O=S(N1CCCCCC1)C12CC3CC(CC(C3)C1)C2 (centres undefined)	-2.72%
Nc1nc(NCCCN2CCOCC2)nc(Nc2ccccc2)c1[N+](=O)[O-]	90.9% (active)
O=C(Nc1ccc(Cl)c(Cl)c1)N1CC=C(c2ccccc2)CC1	-0.494%
CC(=O)Nc1ccc(NC(=O)CC2CCCC2)cc1	0.623%
CC(C)n1cnc2c(NCc3ccccc3)cc(N[C@@H](CO)Cc3ccccc3)cc21	-3.52%
Oc1ccc(-c2nncn2-c2ccccc2)cc1	53.7% (active)
CC(C)c1nc(SCC(=O)NC(=O)NC(C)(C)C)n[nH]1	-2.13%
CC(C)(C)OC(=O)C[C@@H]1C/C=C\C[C@H](CC(=O)N[C@@H](CO)Cc2ccccc2)C(=O)N[C@H](Cc2ccccc2)COC1=O	0.493%
Cc1ccc(NC(=O)C2CCC(C(C)(C)C)CC2)cc1S(=O)(=O)N1CCOCC1 (centres undefined)	-0.864%
CCc1ccc(C(=O)COC(=O)c2ccco2)cc1	-0.284%
CC(C)n1cnc2c(Nc3cccc(Cl)c3)nc(N(CCO)CCCO)nc21	9.71%
OC(COCC1COc2ccccc2O1)CN1CCN(c2ccc(F)cc2)CC1 (centres undefined)	-3.09%
